The text below walks through data of PubChem BioAssay.

The structures appear in SMILES notation. Activity calls are given as the source filed them.

For experiment [1], the system named is PRMT1 (protein arginine N-methyltransferase 1). Description: small molecules binding arginine methyltransferase PRMT1 – biochemical, small-molecule microarray, 635 nm fluorescence, primary screen (AID 1088).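 Further: binding of Prmt1 protein to compounds spotted on small-molecule microarray slides.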 To be noted: higher = more signal.
Experiment [2] is described as follows: growth effects on S. cerevisiae YJM789 – YJM789 clinical isolate, OD600, 24 h, basal, primary screen (AID 1089).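 Further: growth of clinical yeast isolate S. cerevisiae YJM 789 seeded 1000 cells per well; test concentration not given here.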 As to conditions: higher = more signal, called active from +8 up or from −8 down.
Experiment [3] in a line: S. pombe growth modifiers, basal conditions – strain 972, OD600, 24 h, no modulator, primary screen (AID 1090).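 Further: basal condition with compound alone and no growth modifier present; test concentration not given here.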 As to conditions: S. pombe 972 growth, higher = more signal, called active from +8 up or from −8 down.
The nature of experiment [4]: budding yeast growth modifiers under rapamycin – strain BY4716, OD600, 96 h, primary screen (AID 1091). Further: test concentration not given here. As to conditions: S. cerevisiae BY4716 + rapamycin, higher = more signal, called active from +8 up or from −8 down.
Experiment [5] has as its target Torsin-1A-interacting protein 2 (Homo sapiens) (UniProt Q8NFQ8). Put plainly: small molecules binding lysate-expressed LULL1 – cell lysate, human LULL1 lysate, 635/667 nm fluorescence, primary screen (AID 1092).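 Further: probe is lysate of COS7 cells overexpressing human LULL1; score merges per-feature 667 nm fluorescence with signal-to-noise.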 As to conditions: small-molecule microarray, hLULL1 lysate binding, 635 nm fluorescence; higher = more signal.
Experiment [6] in a line: optical density change of DRC41 E. coli – strain DRC41, OD650, 24 h, E. coli filamentation project, primary screen (AID 1093).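 Further: MC1000 strain lacking acrAB efflux and sulA so SOS filamentation is blocked; test concentration not given here.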 As to conditions: E. coli DRC41 growth, higher = more signal, called active from +8 up or from −8 down.
Experiment [7] in a line: probe aLefty2 binding to arrayed compounds – biochemical, biotinylated probe, 635/667 nm fluorescence, primary screen (AID 1094).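 Further: score merges spot fluorescence near 667 nm with spot signal-to-noise ratio.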 As to conditions: small-molecule microarray, higher = more signal.
For experiment [8], the system named is Noggin (protein binding on small-molecule microarray). Put plainly: small molecules binding Noggin protein – biochemical, 635/667 nm fluorescence, primary screen (AID 1095).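 Further: score merges 667 nm feature fluorescence with signal to noise over triplicate slides.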 As to conditions: 635 nm fluorescence, higher = more signal.
The target in experiment [9] is Neurogenic locus notch homolog protein 3 (Homo sapiens) (UniProt Q9UM47). Put plainly: small molecules binding NOTCH3 protein – biochemical, 635/667 nm fluorescence, primary screen (AID 1096). To be noted: small-molecule microarray, 635 nm fluorescence, higher = more signal.
Neurogenic locus notch homolog protein 3 (Homo sapiens), sequence (Q9UM47 whole entry, looked up): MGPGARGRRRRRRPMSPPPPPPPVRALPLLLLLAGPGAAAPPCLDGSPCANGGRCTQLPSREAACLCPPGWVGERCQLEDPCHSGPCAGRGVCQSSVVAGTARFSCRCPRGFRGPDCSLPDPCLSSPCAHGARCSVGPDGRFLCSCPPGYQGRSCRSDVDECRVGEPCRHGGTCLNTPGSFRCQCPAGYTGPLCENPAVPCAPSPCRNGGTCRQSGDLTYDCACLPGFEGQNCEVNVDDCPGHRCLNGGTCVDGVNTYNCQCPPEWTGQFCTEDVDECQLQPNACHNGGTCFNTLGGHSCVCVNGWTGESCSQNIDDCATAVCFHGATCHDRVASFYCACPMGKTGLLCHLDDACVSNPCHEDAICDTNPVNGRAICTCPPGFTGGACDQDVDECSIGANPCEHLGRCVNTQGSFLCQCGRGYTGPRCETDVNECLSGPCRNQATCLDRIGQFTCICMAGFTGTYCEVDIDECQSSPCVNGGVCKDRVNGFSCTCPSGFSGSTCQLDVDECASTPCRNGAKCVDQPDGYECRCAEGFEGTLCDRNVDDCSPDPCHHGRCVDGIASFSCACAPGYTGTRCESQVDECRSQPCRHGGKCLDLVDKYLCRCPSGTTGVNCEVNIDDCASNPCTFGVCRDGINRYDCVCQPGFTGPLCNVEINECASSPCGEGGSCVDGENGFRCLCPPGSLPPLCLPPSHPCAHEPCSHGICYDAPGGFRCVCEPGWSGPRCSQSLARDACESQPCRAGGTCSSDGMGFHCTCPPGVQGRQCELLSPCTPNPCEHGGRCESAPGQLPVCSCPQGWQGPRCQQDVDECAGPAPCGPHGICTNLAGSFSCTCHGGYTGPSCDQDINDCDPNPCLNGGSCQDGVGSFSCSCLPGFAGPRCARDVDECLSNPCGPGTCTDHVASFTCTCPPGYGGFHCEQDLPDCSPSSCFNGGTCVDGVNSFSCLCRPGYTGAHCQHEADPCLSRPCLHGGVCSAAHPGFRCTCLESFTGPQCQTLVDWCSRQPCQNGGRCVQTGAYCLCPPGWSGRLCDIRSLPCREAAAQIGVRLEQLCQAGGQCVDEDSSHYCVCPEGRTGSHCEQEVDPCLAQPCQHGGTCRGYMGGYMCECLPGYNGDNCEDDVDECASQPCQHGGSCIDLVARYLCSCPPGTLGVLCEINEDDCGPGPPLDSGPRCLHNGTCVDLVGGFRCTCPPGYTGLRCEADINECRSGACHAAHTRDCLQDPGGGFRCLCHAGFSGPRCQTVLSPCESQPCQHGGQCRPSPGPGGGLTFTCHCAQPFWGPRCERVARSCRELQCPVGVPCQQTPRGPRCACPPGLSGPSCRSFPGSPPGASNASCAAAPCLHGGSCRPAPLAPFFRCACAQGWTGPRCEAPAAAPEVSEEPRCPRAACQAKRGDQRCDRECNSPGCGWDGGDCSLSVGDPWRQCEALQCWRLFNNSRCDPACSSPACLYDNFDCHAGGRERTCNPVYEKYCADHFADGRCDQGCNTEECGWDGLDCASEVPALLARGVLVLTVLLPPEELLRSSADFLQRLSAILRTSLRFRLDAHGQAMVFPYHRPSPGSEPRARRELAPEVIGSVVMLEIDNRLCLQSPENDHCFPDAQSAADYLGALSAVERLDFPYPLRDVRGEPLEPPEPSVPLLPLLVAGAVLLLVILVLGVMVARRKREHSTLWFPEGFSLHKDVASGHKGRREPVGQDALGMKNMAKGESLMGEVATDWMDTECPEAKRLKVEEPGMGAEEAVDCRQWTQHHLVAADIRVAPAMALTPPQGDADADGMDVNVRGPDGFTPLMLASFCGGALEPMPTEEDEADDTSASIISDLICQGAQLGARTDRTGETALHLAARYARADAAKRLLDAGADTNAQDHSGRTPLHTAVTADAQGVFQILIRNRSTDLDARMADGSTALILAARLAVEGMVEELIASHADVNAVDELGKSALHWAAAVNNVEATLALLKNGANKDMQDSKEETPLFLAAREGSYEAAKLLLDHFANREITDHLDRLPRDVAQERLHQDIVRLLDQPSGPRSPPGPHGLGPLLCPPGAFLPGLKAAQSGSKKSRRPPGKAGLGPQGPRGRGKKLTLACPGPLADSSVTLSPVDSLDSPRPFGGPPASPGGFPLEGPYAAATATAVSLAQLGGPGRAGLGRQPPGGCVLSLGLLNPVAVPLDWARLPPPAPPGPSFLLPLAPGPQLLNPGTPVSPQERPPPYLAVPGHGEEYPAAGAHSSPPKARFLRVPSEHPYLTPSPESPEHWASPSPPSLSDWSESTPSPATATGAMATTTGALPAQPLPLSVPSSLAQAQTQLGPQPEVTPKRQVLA
The nature of experiment [10]: probe aEGFR binding to arrayed compounds – biochemical, biotinylated probe, 635/667 nm fluorescence, primary screen (AID 1097).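 Further: probe is a biotinylated anti-EGFR antibody binding compounds printed on slides; score combines fluorescence near 667 nm and signal to noise of each spot.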 To be noted: small-molecule microarray, higher = more signal.
For experiment [11], the system named is Plasmodium falciparum Sir2 (PF13_0152, Sir2A). Put plainly: Plasmodium falciparum Sir2A binding compounds – biochemical, small-molecule microarray, 635 nm fluorescence, primary screen (AID 1098).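 Further: score merges spot fluorescence intensity with its signal-to-noise ratio.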 As to conditions: fluorescence 635 nm, higher = more signal.
Experiment [12] can be described thus: probe aDKK1 binding to arrayed compounds – biochemical, biotinylated probe, 635/667 nm fluorescence, primary screen (AID 1099).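 Further: score merges 667nm spot fluorescence with signal to noise across triplicate slides; reference of the scale not given here.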 To be noted: small-molecule microarray, higher = more signal.
Experiment [13] can be described thus: probe aCHRDL2 binding to arrayed compounds – biochemical, biotinylated probe, 635/667 nm fluorescence, primary screen (AID 1100). To be noted: small-molecule microarray, higher = more signal.
Experiment [14] can be described thus: change in splice reporter luminescence, either direction, cell-based, HEK293, spliceosome inhibition project, primary screen (AID 1101).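 Further: HEK293 cells carrying a splicing-competent luciferase reporter gene; test concentration not given here.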 To be noted: HEK293 splicing luciferase reporter, 24 h, higher = more signal, called active from +8 up or from −8 down.
Experiment [15] concerns the target Fibroblast growth factor 10 (Homo sapiens) (UniProt O15520). Description: compounds binding fibroblast growth factor 10 – biochemical, small-molecule microarray, 635 nm fluorescence, primary screen (AID 1102). To be noted: FGF10 binding, fluorescence 635 nm, higher = more signal.
The subject of experiment [16] is glycogen synthase kinase-3 (GSK3A per assay name; protocol says GSK3B). Put plainly: compounds binding glycogen synthase kinase-3 – biochemical, small-molecule microarray, 635 nm fluorescence, GSK3A, primary screen (AID 1103). Further: the record names both GSK3A and GSK3B. As to conditions: fluorescence 635 nm, higher = more signal.
Experiment [17] addresses Epidermal growth factor receptor (Homo sapiens) (UniProt P00533). Description: compounds binding epidermal growth factor receptor – biochemical, small-molecule microarray, 635 nm fluorescence, primary screen (AID 1104).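 Further: score merges 667 nm emission intensity with spot signal to noise over triplicate slides.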 To be noted: EGFR binding, higher = more signal.
Experiment [18] addresses Follistatin-related protein 3 (Homo sapiens) (UniProt O95633). Put plainly: compounds binding follistatin-related protein 3 – biochemical, small-molecule microarray, 635 nm fluorescence, primary screen (AID 1105).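 Further: score merges emission near 667 nm and signal to noise per printed spot across three slides.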 As to conditions: FSTL3 binding, higher = more signal.
Experiment [19] deals with Dickkopf-related protein 1 (Homo sapiens) (UniProt O94907). Put plainly: small molecules binding DKK1 protein – biochemical, small-molecule microarray, 635 nm fluorescence scan, primary screen (AID 1106).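 Further: score merges emission near 667 nm with signal to noise over three replicate slides.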 As to conditions: higher = more signal.
Dickkopf-related protein 1 (Homo sapiens), sequence (O94907 whole entry, looked up): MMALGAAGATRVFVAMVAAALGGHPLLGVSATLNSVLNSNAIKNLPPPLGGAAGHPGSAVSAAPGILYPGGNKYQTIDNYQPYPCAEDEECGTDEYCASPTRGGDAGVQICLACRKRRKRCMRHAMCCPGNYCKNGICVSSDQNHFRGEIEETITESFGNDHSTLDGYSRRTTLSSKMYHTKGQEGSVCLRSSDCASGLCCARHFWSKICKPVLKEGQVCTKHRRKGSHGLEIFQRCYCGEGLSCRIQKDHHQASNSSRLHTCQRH
Experiment [20] has as its system Inhibin beta A chain (activin A). Description: small molecules binding activin A – biochemical, small-molecule microarray, 635 nm fluorescence scan, primary screen (AID 1107).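 Further: mouse activin A protein probed at 4.33 µg/mL on printed slides; score merges bound-protein fluorescence near 667 nm with spot signal-to-noise.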 As to conditions: INHBA, higher = more signal.

Follistatin-related protein 3 (Homo sapiens), sequence (O95633 whole entry, looked up): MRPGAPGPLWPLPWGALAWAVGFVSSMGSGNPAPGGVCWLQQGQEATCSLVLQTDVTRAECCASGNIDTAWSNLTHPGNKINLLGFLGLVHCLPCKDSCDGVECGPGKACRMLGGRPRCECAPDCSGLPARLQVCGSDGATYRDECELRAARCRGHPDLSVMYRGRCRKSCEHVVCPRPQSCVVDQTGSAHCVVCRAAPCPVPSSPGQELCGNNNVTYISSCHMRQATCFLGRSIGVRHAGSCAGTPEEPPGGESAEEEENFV
Fibroblast growth factor 10 (Homo sapiens), sequence (O15520 whole entry, looked up): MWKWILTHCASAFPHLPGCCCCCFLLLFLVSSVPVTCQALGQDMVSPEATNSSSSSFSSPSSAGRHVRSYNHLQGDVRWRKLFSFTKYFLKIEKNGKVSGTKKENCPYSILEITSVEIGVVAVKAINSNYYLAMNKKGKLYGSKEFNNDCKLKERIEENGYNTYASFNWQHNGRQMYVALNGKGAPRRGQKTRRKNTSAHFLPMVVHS
Epidermal growth factor receptor (Homo sapiens), sequence (P00533 whole entry, looked up): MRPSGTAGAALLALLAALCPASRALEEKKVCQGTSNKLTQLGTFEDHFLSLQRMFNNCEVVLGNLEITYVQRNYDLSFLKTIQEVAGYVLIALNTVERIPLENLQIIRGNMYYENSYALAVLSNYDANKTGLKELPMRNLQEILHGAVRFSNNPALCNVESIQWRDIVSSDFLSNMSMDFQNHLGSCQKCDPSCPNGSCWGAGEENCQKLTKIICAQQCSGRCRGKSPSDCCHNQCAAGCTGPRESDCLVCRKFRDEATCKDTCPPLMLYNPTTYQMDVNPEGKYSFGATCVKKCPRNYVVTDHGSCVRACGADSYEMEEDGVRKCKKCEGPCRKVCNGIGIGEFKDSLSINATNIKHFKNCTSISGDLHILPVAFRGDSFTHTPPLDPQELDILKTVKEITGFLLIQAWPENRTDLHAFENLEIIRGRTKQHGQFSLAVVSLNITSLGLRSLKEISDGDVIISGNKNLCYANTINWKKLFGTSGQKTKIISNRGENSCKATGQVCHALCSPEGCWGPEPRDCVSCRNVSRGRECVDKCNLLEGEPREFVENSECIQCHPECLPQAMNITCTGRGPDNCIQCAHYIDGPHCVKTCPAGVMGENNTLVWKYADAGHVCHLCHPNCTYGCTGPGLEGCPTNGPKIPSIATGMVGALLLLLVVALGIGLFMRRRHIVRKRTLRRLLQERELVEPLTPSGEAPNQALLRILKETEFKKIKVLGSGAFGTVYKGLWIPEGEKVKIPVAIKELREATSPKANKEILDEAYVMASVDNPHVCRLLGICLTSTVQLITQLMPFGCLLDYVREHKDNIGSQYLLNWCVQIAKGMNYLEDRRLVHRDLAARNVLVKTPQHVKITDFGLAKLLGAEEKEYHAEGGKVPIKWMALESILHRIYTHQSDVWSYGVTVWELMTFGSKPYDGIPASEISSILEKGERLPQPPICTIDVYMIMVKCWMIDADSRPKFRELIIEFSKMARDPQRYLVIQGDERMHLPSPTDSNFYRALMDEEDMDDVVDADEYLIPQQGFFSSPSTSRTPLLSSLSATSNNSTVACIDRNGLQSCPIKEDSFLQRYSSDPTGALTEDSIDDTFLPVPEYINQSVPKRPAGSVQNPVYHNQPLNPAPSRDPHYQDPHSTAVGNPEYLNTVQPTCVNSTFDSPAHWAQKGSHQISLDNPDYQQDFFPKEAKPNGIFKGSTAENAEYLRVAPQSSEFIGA
Torsin-1A-interacting protein 2 (Homo sapiens), sequence (Q8NFQ8 whole entry, looked up): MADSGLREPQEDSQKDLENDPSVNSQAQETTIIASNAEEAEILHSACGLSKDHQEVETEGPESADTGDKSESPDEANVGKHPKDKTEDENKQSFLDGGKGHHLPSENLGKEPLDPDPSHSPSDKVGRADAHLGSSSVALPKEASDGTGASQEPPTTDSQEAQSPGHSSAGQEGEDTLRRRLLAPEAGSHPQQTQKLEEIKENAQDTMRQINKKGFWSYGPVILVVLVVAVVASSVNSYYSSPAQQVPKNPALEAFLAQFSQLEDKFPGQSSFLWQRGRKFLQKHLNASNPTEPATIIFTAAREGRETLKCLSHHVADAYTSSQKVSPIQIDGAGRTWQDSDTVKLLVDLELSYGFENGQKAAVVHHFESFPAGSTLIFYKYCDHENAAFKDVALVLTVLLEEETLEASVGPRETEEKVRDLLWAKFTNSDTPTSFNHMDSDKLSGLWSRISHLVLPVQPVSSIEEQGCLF

In the case of `CCCC=C(CCC)[C@@H](NS(=O)(=O)CC12CCC(CC1=O)C2(C)C)c1ccc(C(=O)OC)cc1` (stereo not given in full), the composite z-score was 0.788 in [1]; 3.78 in experiment [5]; 0.0672 in experiment [7]; -0.132 in experiment [8]; 0.408 in experiment [9]; 0.471 in [10]. Further, the composite z-score in experiment [11] was 0.765; in experiment [12], 0.615; in experiment [13], 0.143; in experiment [15], 0.5; in [16], 0.233; in experiment [17], 0.273. The composite z-score in experiment [18] is 0.337; in experiment [19] it was 0.336; in [20], -0.0344. Moreover, the z-score in experiment [2] is -0.723 (inactive); in experiment [3], -0.005 (inactive); in experiment [4], -0.909 (inactive); in experiment [6] it was 0.0623 (inactive); in [14], -0.422 (inactive).
Take `CCC1=C2CN(Cc3ccccc3)[C@@H](C(=O)Cc3ccccc3)C2C=CCC1` (stereo not given in full): the composite z-score in experiment [1] was -0.279; in experiment [5], 2.47; in [7] it was -0.164; in experiment [8] it was 0.751; in [9] it was 0.841; in experiment [10] it was -0.177. For the same compound, the composite z-score is 1.46 in experiment [11]; -0.0616 in experiment [12]; -0.141 in experiment [13]; 0.57 in [15]; -0.439 in experiment [16]; -0.42 in [17]. Besides, the results for the composite z-score in experiment [18], in [19] and in experiment [20] were 0.532, 0.118 and 0.749, respectively. The z-score in experiment [2] was -0.273 (inactive); in [3], -2.18 (inactive); in experiment [4], -0.728 (inactive); in experiment [6], 0.673 (inactive); in experiment [14], -1.04 (inactive).
In the case of `COC(=O)[C@@]1(Cc2ccc(F)cc2)[C@H]2c3cc(C(=O)N4CCCC4)n(Cc4ccc(C)c(F)c4F)c3C[C@H]2CN1C(=O)c1ccccc1`, the composite z-score in experiment [1] is -1.69; in experiment [5] it was 0.919; in [7], 0.136; in experiment [8], -0.849; in experiment [9], -0.338; in experiment [10] it was -0.111. The composite z-score in [11] is 0.961; in [12], 0.902; in experiment [13] it was 0.931; in [15] it was -0.291; in experiment [16] it was -0.931; in [17], -0.499. Also, the composite z-score in experiment [18] is -1.07; in experiment [19], -0.453; in experiment [20], 1.42. Besides, the z-score is 0.0074 (inactive) in [2]; -0.0098 (inactive) in [3]; 0.378 (inactive) in [4]; -0.477 (inactive) in experiment [6]; -4.09 (inactive) in experiment [14].
`COC(=O)[C@@]1(Cc2ccccc2)[C@H]2c3cc(C(=O)N(C)C)n(Cc4ccc(C)o4)c3C[C@H]2CN1C(=O)c1ccccc1`: the composite z-score in experiment [1] is 0.163; in experiment [5] it was 2.93; in experiment [7], 0.746; in [8], -0.471; in [9] it was 1.13; in [10], 0.667. Further, the composite z-score was found to be 0.527 in experiment [11]; 2.33 in experiment [12]; 1.57 in experiment [13]; 0.93 in experiment [15]; 0.502 in [16]; 0.857 in experiment [17]. In addition, the figures for the composite z-score in [18], in experiment [19] and in [20] were 0.897, -1.11 and 1.44, respectively. Also, the z-score in experiment [2] was 1.07 (inactive); in experiment [3], 0.65 (inactive); in [4], 0.982 (inactive); in [6], -1.64 (inactive); in experiment [14], -2.02 (inactive).
As for `Cc1cc(C)c(C(O)C2C=CC3C(=O)N(c4ccccc4)C(=O)C3N2Nc2ccccc2F)c(C)c1` (stereo not given), the composite z-score is -0.0446 in [1]; 1.89 in experiment [5]; 0.0216 in [7]; -0.73 in experiment [8]; -0.0072 in [9]; 0.779 in [10]. Moreover, the composite z-score was 0.622 in [11]; -0.134 in experiment [12]; 0.706 in experiment [13]; 0.119 in experiment [15]; -0.574 in experiment [16]; -0.396 in experiment [17]. In addition, the composite z-score in [18] is -0.191; in [19] it was -0.26; in experiment [20] it was 0.72. In addition, the z-score was 1.37 (inactive) in [2]; 1.11 (inactive) in experiment [3]; 1.77 (inactive) in experiment [4]; -1.31 (inactive) in experiment [6]; 1.75 (inactive) in [14].
